Test [1] concerns the target Fibroblast growth factor receptor 4 (Homo sapiens) (UniProt P22455). As to conditions: at 1 µM.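 Also: reported figure is the averaged percent inhibition of FGFR4, from the GSK PKIS kinase screening panel.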
Test [2] has as its target Tyrosine-protein kinase Fgr (Homo sapiens) (UniProt P09769). As to conditions: at 0.1 µM.
Test [3] shares this target. As to conditions: at 1 µM.
The target in test [4] is Vascular endothelial growth factor receptor 1 (Homo sapiens) (UniProt P17948). The conditions noted are these: at 0.1 µM.
Test [5] shares this target. The conditions noted are these: at 1 µM.
Test [6] has as its target Receptor-type tyrosine-protein kinase FLT3 (Homo sapiens) (UniProt P36888). As to conditions: at 0.1 µM.
Test [7] shares this target. The conditions noted are these: at 1 µM.
The subject of test [8] is T1, Receptor-type tyrosine-protein kinase FLT3 (Homo sapiens), P36888 [D835Y].
T1 sequence (whole entry): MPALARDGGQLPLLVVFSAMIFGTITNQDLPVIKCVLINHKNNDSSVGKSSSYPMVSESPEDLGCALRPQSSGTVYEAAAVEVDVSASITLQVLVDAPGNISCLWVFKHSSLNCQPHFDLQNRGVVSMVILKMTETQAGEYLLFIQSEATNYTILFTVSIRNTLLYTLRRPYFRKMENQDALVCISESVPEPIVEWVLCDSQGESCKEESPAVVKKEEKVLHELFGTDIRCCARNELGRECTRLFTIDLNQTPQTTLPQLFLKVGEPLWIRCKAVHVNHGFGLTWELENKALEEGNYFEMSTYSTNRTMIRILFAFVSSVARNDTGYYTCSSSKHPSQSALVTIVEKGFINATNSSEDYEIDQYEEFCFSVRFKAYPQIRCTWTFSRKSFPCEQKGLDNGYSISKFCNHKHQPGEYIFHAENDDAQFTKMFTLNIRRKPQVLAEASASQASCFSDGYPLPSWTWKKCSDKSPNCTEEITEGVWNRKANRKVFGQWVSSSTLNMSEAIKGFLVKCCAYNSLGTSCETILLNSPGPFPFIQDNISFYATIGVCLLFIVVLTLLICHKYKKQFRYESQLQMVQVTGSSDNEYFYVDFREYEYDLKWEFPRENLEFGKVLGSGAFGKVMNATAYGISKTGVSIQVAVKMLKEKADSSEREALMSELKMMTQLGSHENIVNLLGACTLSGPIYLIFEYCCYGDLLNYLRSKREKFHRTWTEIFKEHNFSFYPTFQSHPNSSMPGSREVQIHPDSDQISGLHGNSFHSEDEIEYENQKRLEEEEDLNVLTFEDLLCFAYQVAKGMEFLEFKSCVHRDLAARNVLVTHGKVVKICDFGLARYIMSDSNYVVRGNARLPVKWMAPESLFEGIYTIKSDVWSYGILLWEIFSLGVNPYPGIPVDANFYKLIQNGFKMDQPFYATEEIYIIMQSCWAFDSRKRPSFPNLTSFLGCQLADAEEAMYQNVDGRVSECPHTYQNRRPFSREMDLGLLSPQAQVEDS
The conditions noted are these: at 0.1 µM.

Test [9] addresses Non-receptor tyrosine-protein kinase TYK2 (Homo sapiens) (UniProt P29597). The conditions noted are these: at 1 µM.
The target of test [10] is T2, Tyrosine-protein kinase receptor TYRO3 (Homo sapiens) (UniProt Q06418).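 Also: reported percentages are averaged inhibition values of TYRO3 kinase activity.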
T2 sequence (whole entry): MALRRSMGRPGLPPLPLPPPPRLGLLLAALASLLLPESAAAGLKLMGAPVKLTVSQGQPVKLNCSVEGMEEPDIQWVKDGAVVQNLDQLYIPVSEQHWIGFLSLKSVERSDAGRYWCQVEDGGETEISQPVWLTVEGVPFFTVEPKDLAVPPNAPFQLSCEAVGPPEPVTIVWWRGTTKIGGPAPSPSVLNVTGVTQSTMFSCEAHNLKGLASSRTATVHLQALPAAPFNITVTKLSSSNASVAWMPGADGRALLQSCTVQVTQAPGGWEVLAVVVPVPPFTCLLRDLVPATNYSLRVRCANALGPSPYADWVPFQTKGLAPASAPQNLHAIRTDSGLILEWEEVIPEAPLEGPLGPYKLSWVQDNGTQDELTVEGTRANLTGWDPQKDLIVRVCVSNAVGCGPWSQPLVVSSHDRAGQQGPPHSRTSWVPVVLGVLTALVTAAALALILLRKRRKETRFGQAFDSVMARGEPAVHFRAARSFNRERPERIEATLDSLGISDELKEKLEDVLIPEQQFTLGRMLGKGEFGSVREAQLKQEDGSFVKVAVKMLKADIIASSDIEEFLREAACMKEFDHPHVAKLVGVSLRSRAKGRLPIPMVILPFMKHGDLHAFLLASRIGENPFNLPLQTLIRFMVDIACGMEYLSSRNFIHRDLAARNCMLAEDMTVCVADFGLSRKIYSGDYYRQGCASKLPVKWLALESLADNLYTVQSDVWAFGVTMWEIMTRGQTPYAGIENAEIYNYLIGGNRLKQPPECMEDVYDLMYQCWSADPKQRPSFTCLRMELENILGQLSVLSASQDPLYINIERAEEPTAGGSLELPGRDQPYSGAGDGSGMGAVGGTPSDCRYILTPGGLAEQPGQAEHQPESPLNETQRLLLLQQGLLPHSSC
The conditions noted are these: at 0.1 µM.

The results in this text go back to ChEMBL document CHEMBL1961873, “Compounds: GSK PKIS; Assays: Nanosyn kinase panel” (2012).

SMILES strings stand for the structures.

In general, inhibition refers to the change of the read-out against control, counted positive when it falls.

Chain of Fibroblast growth factor receptor 4 (Homo sapiens) (P22455 22-802 limits assumed): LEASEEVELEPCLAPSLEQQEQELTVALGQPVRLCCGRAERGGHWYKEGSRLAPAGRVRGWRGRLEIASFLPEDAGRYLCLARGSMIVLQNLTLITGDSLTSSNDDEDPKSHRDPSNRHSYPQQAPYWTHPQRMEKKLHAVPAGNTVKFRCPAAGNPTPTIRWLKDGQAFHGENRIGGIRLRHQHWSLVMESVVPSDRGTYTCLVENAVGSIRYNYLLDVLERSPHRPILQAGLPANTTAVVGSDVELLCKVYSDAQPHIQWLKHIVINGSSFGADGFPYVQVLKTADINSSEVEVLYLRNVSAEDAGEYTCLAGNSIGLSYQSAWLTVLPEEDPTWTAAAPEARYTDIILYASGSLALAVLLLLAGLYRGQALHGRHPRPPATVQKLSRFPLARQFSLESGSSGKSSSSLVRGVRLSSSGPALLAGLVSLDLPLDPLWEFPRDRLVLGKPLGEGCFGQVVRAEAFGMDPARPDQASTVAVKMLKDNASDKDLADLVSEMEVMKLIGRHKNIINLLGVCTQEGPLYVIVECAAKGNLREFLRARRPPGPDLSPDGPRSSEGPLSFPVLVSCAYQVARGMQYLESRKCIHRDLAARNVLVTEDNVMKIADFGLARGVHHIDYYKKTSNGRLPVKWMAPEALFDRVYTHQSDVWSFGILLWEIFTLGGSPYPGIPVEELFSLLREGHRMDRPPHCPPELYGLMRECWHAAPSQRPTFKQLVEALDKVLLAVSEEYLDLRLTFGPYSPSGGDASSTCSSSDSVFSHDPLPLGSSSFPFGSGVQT
Chain of Tyrosine-protein kinase Fgr (Homo sapiens) (P09769 2-529 limits assumed): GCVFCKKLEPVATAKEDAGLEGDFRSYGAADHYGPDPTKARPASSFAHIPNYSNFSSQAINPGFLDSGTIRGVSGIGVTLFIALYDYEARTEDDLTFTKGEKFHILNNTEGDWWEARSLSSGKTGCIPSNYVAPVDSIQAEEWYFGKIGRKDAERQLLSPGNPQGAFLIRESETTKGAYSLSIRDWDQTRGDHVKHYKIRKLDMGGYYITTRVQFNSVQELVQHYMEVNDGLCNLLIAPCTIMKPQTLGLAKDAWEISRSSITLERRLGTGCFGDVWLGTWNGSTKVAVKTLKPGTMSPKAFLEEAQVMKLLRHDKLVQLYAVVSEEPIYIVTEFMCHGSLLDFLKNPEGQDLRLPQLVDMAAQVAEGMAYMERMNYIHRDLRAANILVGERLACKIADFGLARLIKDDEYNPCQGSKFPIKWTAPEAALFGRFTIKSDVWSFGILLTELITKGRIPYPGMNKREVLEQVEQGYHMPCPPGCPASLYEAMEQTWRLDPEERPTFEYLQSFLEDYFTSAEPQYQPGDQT
Chain of Vascular endothelial growth factor receptor 1 (Homo sapiens) (P17948 whole entry): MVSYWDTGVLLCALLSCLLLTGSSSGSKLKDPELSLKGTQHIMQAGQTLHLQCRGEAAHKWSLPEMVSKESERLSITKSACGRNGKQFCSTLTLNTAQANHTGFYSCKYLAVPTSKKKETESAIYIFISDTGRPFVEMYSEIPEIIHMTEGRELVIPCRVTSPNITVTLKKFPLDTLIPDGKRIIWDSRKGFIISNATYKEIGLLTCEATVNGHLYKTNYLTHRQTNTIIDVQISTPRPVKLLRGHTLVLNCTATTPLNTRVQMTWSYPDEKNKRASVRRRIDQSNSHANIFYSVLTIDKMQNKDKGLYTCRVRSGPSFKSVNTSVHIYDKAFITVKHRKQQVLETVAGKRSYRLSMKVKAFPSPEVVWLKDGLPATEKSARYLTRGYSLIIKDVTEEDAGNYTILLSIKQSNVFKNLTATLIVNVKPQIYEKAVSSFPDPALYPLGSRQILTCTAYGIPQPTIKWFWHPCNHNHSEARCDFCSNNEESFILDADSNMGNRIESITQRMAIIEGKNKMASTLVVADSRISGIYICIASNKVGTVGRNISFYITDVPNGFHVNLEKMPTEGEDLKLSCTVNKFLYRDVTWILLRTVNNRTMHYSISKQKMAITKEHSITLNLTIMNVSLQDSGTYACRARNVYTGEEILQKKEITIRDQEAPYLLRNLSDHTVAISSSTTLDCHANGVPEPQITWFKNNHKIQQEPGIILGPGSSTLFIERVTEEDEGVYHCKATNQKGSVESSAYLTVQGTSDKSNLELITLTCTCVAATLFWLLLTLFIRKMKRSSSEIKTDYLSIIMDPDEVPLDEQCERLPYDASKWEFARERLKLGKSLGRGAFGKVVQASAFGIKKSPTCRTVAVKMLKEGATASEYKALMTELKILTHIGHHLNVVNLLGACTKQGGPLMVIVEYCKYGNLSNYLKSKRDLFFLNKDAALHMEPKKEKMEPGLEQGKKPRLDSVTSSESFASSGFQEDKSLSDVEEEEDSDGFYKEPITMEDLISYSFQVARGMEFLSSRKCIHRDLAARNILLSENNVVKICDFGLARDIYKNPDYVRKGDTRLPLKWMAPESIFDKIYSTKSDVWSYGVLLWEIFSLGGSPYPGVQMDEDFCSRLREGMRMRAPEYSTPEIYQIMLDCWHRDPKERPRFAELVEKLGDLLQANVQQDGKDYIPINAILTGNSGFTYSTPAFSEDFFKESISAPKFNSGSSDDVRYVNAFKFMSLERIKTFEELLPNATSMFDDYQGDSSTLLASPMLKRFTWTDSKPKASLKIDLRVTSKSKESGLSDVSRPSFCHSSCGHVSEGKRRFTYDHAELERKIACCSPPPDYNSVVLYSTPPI
Chain of Non-receptor tyrosine-protein kinase TYK2 (Homo sapiens) (P29597 whole entry): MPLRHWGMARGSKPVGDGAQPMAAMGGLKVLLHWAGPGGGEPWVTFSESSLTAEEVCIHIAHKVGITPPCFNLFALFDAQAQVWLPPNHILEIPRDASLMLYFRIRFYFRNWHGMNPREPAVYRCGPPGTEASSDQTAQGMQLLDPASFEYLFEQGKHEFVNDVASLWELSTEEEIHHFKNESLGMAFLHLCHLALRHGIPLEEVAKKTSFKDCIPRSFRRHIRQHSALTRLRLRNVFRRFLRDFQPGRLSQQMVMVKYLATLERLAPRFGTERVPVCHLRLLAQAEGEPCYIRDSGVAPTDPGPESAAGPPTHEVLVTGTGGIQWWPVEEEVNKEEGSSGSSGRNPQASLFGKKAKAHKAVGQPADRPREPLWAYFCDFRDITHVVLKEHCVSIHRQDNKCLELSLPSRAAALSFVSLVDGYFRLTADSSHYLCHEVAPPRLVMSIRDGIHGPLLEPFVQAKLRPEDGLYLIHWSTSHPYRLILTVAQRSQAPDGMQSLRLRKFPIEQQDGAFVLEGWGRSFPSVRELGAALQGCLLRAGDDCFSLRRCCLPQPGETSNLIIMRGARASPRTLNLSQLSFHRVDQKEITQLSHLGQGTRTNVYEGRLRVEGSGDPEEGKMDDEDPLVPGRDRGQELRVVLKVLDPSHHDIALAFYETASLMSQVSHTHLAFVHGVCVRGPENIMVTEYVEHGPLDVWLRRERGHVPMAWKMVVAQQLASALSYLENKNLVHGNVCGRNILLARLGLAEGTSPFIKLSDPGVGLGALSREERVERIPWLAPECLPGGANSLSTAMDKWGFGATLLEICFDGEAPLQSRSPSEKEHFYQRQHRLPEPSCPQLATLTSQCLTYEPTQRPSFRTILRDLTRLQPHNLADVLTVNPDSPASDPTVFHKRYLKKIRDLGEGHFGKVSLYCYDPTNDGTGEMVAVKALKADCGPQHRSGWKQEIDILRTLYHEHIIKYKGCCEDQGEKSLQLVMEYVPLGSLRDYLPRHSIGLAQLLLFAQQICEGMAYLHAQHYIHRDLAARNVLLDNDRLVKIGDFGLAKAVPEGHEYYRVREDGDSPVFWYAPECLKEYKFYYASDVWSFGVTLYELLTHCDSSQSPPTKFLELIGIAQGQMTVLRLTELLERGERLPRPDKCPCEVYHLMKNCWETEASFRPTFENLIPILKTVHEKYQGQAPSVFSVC

For the compound `CC(=O)NCc1cccc(C#Cc2cncnc2Nc2ccc(OCc3cccc(F)c3)c(Cl)c2)c1`, the inhibition was -0.23% in [1]; -0.22% in [2]; 4.83% in [3]; -0.55% in test [4]; 0.27% in [5]; 0.26% in test [6]. Also, the inhibition in test [7] is -1.41%; in test [8], -0.58%; in [9], 2.95%; in [10], 1.2%.
With `CNC(=O)c1cncc(/C=C/c2ccccc2Cl)c1`, the inhibition in [1] came out at 1.93%; in [2], 5.13%; in test [3] it was 9.91%; in test [4] it was 0.53%; in [5], 2.73%; in [6], 1.25%. For the same compound, the inhibition in test [7] is -0.38%; in test [8], 3.03%; in test [9] it was 2.16%; in test [10] it was 0.43%.
Turning to `NS(=O)(=O)c1ccc(N/N=C2\C(=O)Nc3ccc4ncccc4c32)cc1`, the inhibition in test [1] worked out at 6.88%; in [2], 8.01%; in test [3], 42.4%; in [4], 11%; in test [5], 59.6%; in [6] it was 23.9%. Further, the inhibition in test [7] stood at 73.2%; in test [8] it was 35.1%; in test [9], 33.5%; in test [10], 7.02%.
With `N#Cc1c(NC(=O)c2ccc(F)cc2)sc2c1CCCC2`, the inhibition in test [1] was 1.31%; in test [2] it was 2.11%; in [3] it was 1.83%; in test [4], 0.3%; in [5], 1.63%; in test [6], -2.18%. In addition, the inhibition is 0.66% in test [7], -4.75% in [8], -1.49% in [9] and 0.28% in test [10].
In the case of `COc1cc(Nc2nccc(Nc3ccc4c(C)n[nH]c4c3)n2)cc(OC)c1OC`, the inhibition in test [1] is 2.48%; in test [2], 18.2%; in [3] it was 57.5%; in test [4], 38.3%; in test [5] it was 88%; in test [6] it was 57.8%. Moreover, the inhibition in [7] worked out at 90.3%; in [8], 52.4%; in test [9] it was 33.3%; in test [10] it was 5.01%.
Consider `CN(C)CCOc1ccc(-c2nc(-c3ccncc3)c(-c3ccc4c(c3)CC/C4=N\O)[nH]2)cc1`, for which the inhibition in test [1] is 0.44%; in test [2], 2.2%; in [3], 5.88%; in test [4], 2.37%; in test [5], 2.95%; in test [6], 2.67%. In addition, the inhibition in test [7] is 2.62%; in test [8] it was 1.65%; in test [9], -5.49%; in test [10], 3.44%.
Turning to `Nc1nc(-c2cccc(Cl)c2)c(-c2ccc3ncccc3n2)s1`, the inhibition was 2.06% in [1]; 4.53% in [2]; 4.6% in [3]; 0.88% in [4]; 3.45% in test [5]; 2.09% in test [6]. Also, the inhibition in test [7] was 2%; in [8], -4.43%; in [9], -0.72%; in test [10], 3.62%.
Consider `CS(=O)(=O)CCNCc1ccc(-c2ccc3ncnc(Nc4ccc(OCc5ccccc5)c(C(F)(F)F)c4)c3c2)o1`, for which the inhibition in test [1] amounted to 2.14%; in [2] it was 1.98%; in test [3], 4.93%; in test [4], 1.28%; in [5], 0.39%; in test [6], 3.55%. The inhibition in [7] is 2.04%; in [8], -8.47%; in [9], -3.76%; in [10] it was 5.89%.
`COc1ccc(CNC(=O)c2ccc(-c3cc(-c4nnc(C)o4)ccc3C)cc2)cc1`: the inhibition in [1] was 3.73%; in [2], 8.93%; in [3] it was 6.92%; in test [4] it was -0.52%; in [5], -0.47%; in [6], 0.57%. Further, the inhibition is -0.2% in test [7], -2.79% in test [8], 1.88% in test [9] and 1.4% in test [10].
Turning to `CCCN1CCC(c2ccc(Nc3nc(Nc4cc(F)ccc4C(N)=O)c4cc[nH]c4n3)c(OC)c2)CC1`, the inhibition was determined as 12.4% in [1]; 6.28% in test [2]; 7.49% in test [3]; 0.21% in [4]; 0.37% in test [5]; 4.46% in test [6]. Further, the inhibition was 20.3% in test [7], 6.01% in test [8], -2.78% in test [9] and 3.47% in test [10].
